Results: PubChem BioAssay AID1159580 (chemical genetic matrix, 2015)
Where “and” joins values, the source holds several entries; their conditions need not be identical. Equal entries are not always repeated. In all, about 5,500 compounds went through this assay and about 2,000 (36%) were called active. Not shown: some 18% with an inconclusive outcome. No stated cut-off is given here; in the data, active means normalized growth mostly below about 0.91 (no sharp cut-off); inconclusive means no clear call, values can overlap the other calls; inactive means mostly above about 0.92. The list shows a part of the results.

Assay: chemical genetic growth profiling, strain panel (AID 1159580);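 further: tested at 20 µM; growth read once vehicle control cultures reached saturation at 30 °C; 1 = growth at the plate median or of vehicle wells; lower values mean less growth of the strain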
Settings: growth OD
[1] = S. cerevisiae deletion strains, locus YAL013W, strain DEP1, active compounds read low
[2] = S. cerevisiae deletion strains, locus YBR229C, strain ROT2, active compounds read low
[3] = S. cerevisiae deletion strains, locus YDL101C, strain DUN1, active compounds read low
[4] = S. cerevisiae deletion strains, locus YDL134C, strain PPH21, active compounds read low
[5] = S. cerevisiae deletion strains, locus YDR150W, strain NUM1, active compounds read low
[6] = S. cerevisiae deletion strains, locus YEL061C, strain CIN8, active compounds read low
[7] = S. cerevisiae deletion strains, locus YGR078C, strain PAC10, active compounds read low
[8] = S. cerevisiae deletion strains, locus YHR030C, strain SLT2, active compounds read low
[9] = S. cerevisiae deletion strains, locus YHR087W, strain rtc3, active compounds read low
[10] = S. cerevisiae deletion strains, locus YJL187C, strain SWE1, active compounds read low
[11] = S. cerevisiae deletion strains, locus YJR043C, strain POL32, active compounds read low
[12] = S. cerevisiae deletion strains, locus YJR075W, strain HOC1, active compounds read low
[13] = S. cerevisiae deletion strains, locus YLR039C, strain RIC1, active compounds read low
[14] = S. cerevisiae deletion strains, locus YLR058C, strain SHM2 (second series), active compounds read low
[15] = S. cerevisiae deletion strains, locus YLR085C, strain ARP6, active compounds read low
[16] = S. cerevisiae deletion strains, locus YLR262C, strain YPT6, active compounds read low
[17] = S. cerevisiae deletion strains, locus YML094W, strain GIM5, active compounds read low
[18] = S. cerevisiae deletion strains, locus YMR219W, strain ESC1, active compounds read low
[19] = S. cerevisiae deletion strains, locus YMR263W, strain SAP30, active compounds read low
[20] = S. cerevisiae deletion strains, locus YMR307W, strain GAS1, active compounds read low
[21] = S. cerevisiae deletion strains, locus YNL153C, strain GIM3, active compounds read low
[22] = S. cerevisiae deletion strains, locus YNL298W, strain CLA4 (second series), active compounds read low
[23] = S. cerevisiae deletion strains, locus YNL322C, strain KRE1, active compounds read low
[24] = S. cerevisiae deletion strains, locus YNR030W, strain Alg12, active compounds read low
[25] = S. cerevisiae deletion strains, locus YPL055C, strain LGE1, active compounds read low
[26] = S. cerevisiae deletion strains, locus YPL241C, strain CIN2, active compounds read low
[27] = S. cerevisiae deletion strains, locus YPR135W, strain CTF4, active compounds read low
[28] = S. cerevisiae strains, strain wild type, active compounds read low
[29] = S. cerevisiae deletion strains, locus YKL190W, strain CNB1, active compounds read low
[30] = S. cerevisiae deletion strains, locus YOL006C, strain TOP1, active compounds read low
[31] = S. cerevisiae deletion strains, locus YNL128W, strain TEP1, active compounds read low

Measured: normalized growth

O=C1CCCc2c1c1ccccc1n2Cc1ccccc1
active: [13] 0.753 | [16] 0.75
inactive: [1] 0.99 | [2] 0.978 | [3] 0.974 | [4] 0.989 | [5] 0.893 | [6] 0.961 | [7] 0.972 | [8] 0.712 | [9] 0.965 | [10] 0.992 | [11] 0.996 | [12] 0.98 | [14] 0.997 | [15] 0.889 | [17] 0.91 | [18] 0.975 | [19] 0.94 | [20] 0.973 | [21] 0.98 | [22] 0.95 | [23] 0.974 | [24] 0.951 | [25] 0.933 | [26] 0.987 | [27] 0.839 | [28] 0.974

O=C1CCCc2c1nc(-c1ccccc1)n2O
inactive: [1] 1 | [2] 1 | [3] 1.03 | [5] 0.966 | [6] 1.05 | [7] 1 | [8] 1.05 | [9] 0.999 | [10] 1.02 | [11] 0.995 | [12] 1.01 | [29] 1 | [13] 1.04 | [14] 1.03 | [15] 0.998 | [16] 1.06 | [17] 1.01 | [18] 1.01 | [19] 0.999 | [21] 1.03 | [22] 0.993 | [23] 1.01 | [24] 1.01 | [30] 0.999 | [25] 0.905 | [26] 1.02 | [27] 1

CN1CCc2ccccc2Cc2[nH]c3ccccc3c2CC1
inactive: [1] 1.01 | S. cerevisiae deletion strains, locus YAL040C, strain CLN3, active compounds read low 1.04 | S. cerevisiae deletion strains, locus YCL061C, strain MRC1 (second series), active compounds read low 1.01 | [5] 1.01 | S. cerevisiae deletion strains, locus YDR363W, strain ESC2, active compounds read low 0.97 | S. cerevisiae deletion strains, locus YER002W, strain NOP16, active compounds read low 0.996 | [7] 0.994 | [31] 1.01 | [21] 1.03 | S. cerevisiae deletion strains, locus YNL175C, strain NOP13, active compounds read low 1.01 | S. cerevisiae deletion strains, locus YNL197C, strain WHI3, active compounds read low 1.01 | S. cerevisiae deletion strains, locus YNL224C, strain SQS1, active compounds read low 0.996 | [23] 1.02 | S. cerevisiae deletion strains, locus YOR083W, strain WHI5 (second series), active compounds read low 0.998 | [25] 1.01 | [26] 1.01

CN1CCc2c(c3ccccc3n2Cc2ccccc2)C1
active: S. cerevisiae deletion strains, locus YBR021W, strain FUR4, active compounds read low 0.631 | S. cerevisiae deletion strains, locus YGR135W, strain pre9, active compounds read low 0.863 | S. cerevisiae deletion strains, locus YGR229C, strain SMI1, active compounds read low 0.577 | S. cerevisiae deletion strains, locus YGR252W, strain gcn5, active compounds read low 0.646 | [13] 1.4 [resistant] | [16] 1.56 [resistant] | S. cerevisiae deletion strains, locus YLR342W, strain FKS1 (second series), active compounds read low 0.64 | S. cerevisiae deletion strains, locus YLR418C, strain cdc73, active compounds read low 0.714 | [31] 0.58 | [25] 0.731
inactive: [1] 0.927 | [2] 1 | S. cerevisiae deletion strains, locus YCL029C, strain bik1, active compounds read low 1.06 | S. cerevisiae deletion strains, locus YDL035C, strain GPR1, active compounds read low 0.913 | S. cerevisiae deletion strains, locus YDL074C, strain BRE1, active compounds read low 0.819 | [3] 1.02 | [4] 0.987 | S. cerevisiae deletion strains, locus YDL185W, strain tfp1, active compounds read low 1.01 | S. cerevisiae deletion strains, locus YDL192W, strain arf1, active compounds read low 1.01 | S. cerevisiae deletion strains, locus YDR101C, strain arx1, active compounds read low 1 | [5] 1.01 | S. cerevisiae deletion strains, locus YDR162C, strain NBP2, active compounds read low 0.992 | S. cerevisiae deletion strains, locus YDR318W, strain mcm21, active compounds read low 0.992 | S. cerevisiae deletion strains, locus YDR388W, active compounds read low 0.981 | S. cerevisiae deletion strains, locus YDR502C, strain sam2, active compounds read low 0.953 | [6] 1 | S. cerevisiae deletion strains, locus YER110C, active compounds read low 1.01 | S. cerevisiae deletion strains, locus YER155C, strain BEM2, active compounds read low 1.02 | S. cerevisiae deletion strains, locus YER167W, strain BCK2, active compounds read low 0.98 | S. cerevisiae deletion strains, locus YGL078C, strain dbp3, active compounds read low 1.01 | S. cerevisiae deletion strains, locus YGL086W, strain mad1, active compounds read low 0.963 | S. cerevisiae deletion strains, locus YGL248W, strain PDE1, active compounds read low 0.998 | [7] 0.932 | [8] 0.949 and 1.03 | S. cerevisiae deletion strains, locus YHR079C, strain IRE1 (second series), active compounds read low 1.01 | S. cerevisiae deletion strains, locus YHR079C, strain IRE1, active compounds read low 1.03 | S. cerevisiae deletion strains, locus YHR094C, strain hxt1, active compounds read low 1.01 | S. cerevisiae deletion strains, locus YHR129C, strain ARP1, active compounds read low 1.01 | S. cerevisiae deletion strains, locus YHR200W, strain rpn10, active compounds read low 0.999 | S. cerevisiae deletion strains, locus YIL066C, strain RNR3, active compounds read low 0.951 | S. cerevisiae deletion strains, locus YIL073C, strain SPO22, active compounds read low 0.956 | S. cerevisiae deletion strains, locus YIL125W, strain kgd1, active compounds read low 0.996 | S. cerevisiae deletion strains, locus YIR030C, strain dcg1, active compounds read low 1.01 | S. cerevisiae deletion strains, locus YJL095W, strain BCK1, active compounds read low 0.847 and 1.02 | S. cerevisiae deletion strains, locus YJL134W, strain LCB3, active compounds read low 1 | S. cerevisiae deletion strains, locus YJL168C, strain set2, active compounds read low 1.02 | S. cerevisiae deletion strains, locus YJL187C, strain SWE1 (second series), active compounds read low 0.96 | [11] 1.06 | S. cerevisiae deletion strains, locus YJR066W, strain TOR1, active compounds read low 0.949 | [12] 0.934 | S. cerevisiae deletion strains, locus YKL009W, strain mrt4, active compounds read low 0.934 | S. cerevisiae deletion strains, locus YKL068W, active compounds read low 0.995 | S. cerevisiae deletion strains, locus YKL085W, strain MDH1 (second series), active compounds read low 0.99 | S. cerevisiae deletion strains, locus YKL085W, strain MDH1, active compounds read low 0.99 | [29] 0.996 | S. cerevisiae deletion strains, locus YKR001C, strain vps1, active compounds read low 1.01 | S. cerevisiae deletion strains, locus YLR058C, strain SHM2, active compounds read low 0.998 | S. cerevisiae deletion strains, locus YLR102C, strain apc9, active compounds read low 1.01 | S. cerevisiae deletion strains, locus YLR113W, strain HOG1, active compounds read low 0.995 | S. cerevisiae deletion strains, locus YLR268W, strain sec22, active compounds read low 1.03 | S. cerevisiae deletion strains, locus YLR330W, strain CHS5, active compounds read low 1.01 | S. cerevisiae deletion strains, locus YLR371W, strain rom2, active compounds read low 1.01 | S. cerevisiae deletion strains, locus YML016C, strain PPZ1, active compounds read low 1 | S. cerevisiae deletion strains, locus YML032C, strain rad52, active compounds read low 0.995 | S. cerevisiae deletion strains, locus YML124C, strain tub3, active compounds read low 1.02 | S. cerevisiae deletion strains, locus YMR078C, strain ctf18, active compounds read low 1.01 | S. cerevisiae deletion strains, locus YMR223W, strain ubp8, active compounds read low 0.953 | [19] 0.912 | [20] 0.979 | S. cerevisiae deletion strains, locus YNL067W, strain RPL9B, active compounds read low 0.959 | [21] 0.945 | S. cerevisiae deletion strains, locus YNL183C, strain NPR1, active compounds read low 0.96 | S. cerevisiae deletion strains, locus YNL233W, strain BNI4, active compounds read low 0.956 | S. cerevisiae deletion strains, locus YNL250W, strain rad50, active compounds read low 1.01 | S. cerevisiae deletion strains, locus YNL271C, strain bni1, active compounds read low 1.02 | S. cerevisiae deletion strains, locus YNL298W, strain CLA4, active compounds read low 1 | S. cerevisiae deletion strains, locus YNL307C, strain MCK1, active compounds read low 0.924 | [23] 1.01 | S. cerevisiae deletion strains, locus YNR052C, strain pop2, active compounds read low 0.98 | [30] 0.555 | S. cerevisiae deletion strains, locus YOL012C, strain htz1 1.16 | S. cerevisiae deletion strains, locus YOL147C, strain pex11, active compounds read low 1.01 | S. cerevisiae deletion strains, locus YOR061W, strain CKA2, active compounds read low 0.977 | S. cerevisiae deletion strains, locus YOR069W, strain VPS5, active compounds read low 1 | S. cerevisiae deletion strains, locus YOR136W, strain idh2, active compounds read low 0.996 | S. cerevisiae deletion strains, locus YOR144C, strain elg1, active compounds read low 1.01 | S. cerevisiae deletion strains, locus YOR184W, strain ser1, active compounds read low 0.983 | S. cerevisiae deletion strains, locus YOR231W, strain MKK1, active compounds read low 1.03 | S. cerevisiae deletion strains, locus YOR316C, strain cot1, active compounds read low 1.01 | [26] 1 | S. cerevisiae deletion strains, locus YPL256C, strain CLN2, active compounds read low 1.06 | S. cerevisiae deletion strains, locus YPR119W, strain clb2, active compounds read low 1.02 | S. cerevisiae deletion strains, locus YPR141C, strain kar3, active compounds read low 0.999 | S. cerevisiae deletion strains, locus YPR163C, strain tif3, active compounds read low 0.991 | S. cerevisiae deletion strains, locus YPR167C, strain met16, active compounds read low 1 | S. cerevisiae deletion strains, strain wtn01, active compounds read low 0.975 | [28] 0.947
